TSHR agonist = activates the human thyroid stimulating hormone receptor. HEK293-CNG-TSHR cells (CNG channel as cAMP sensor), membrane potential dye, cAMP. Potency, µM (titrated, usually from 57.1 µM), for inactives: top-dose activation, most hits filed as activators. 0.48% of 73,000 active; active means well fitted activation curve with a large enough effect in the main read-out, with a control signal flat, not every such curve was filed as active; inconclusive means small, poorly fitted or top-dose-only effect, or a change in a side signal; inactive means no such curve, though single readings can be large or run the other way; % of control where 0% means no effect;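 further: the control signal comes from parental cells without the receptor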
Target sequence (P16473 whole entry, looked up): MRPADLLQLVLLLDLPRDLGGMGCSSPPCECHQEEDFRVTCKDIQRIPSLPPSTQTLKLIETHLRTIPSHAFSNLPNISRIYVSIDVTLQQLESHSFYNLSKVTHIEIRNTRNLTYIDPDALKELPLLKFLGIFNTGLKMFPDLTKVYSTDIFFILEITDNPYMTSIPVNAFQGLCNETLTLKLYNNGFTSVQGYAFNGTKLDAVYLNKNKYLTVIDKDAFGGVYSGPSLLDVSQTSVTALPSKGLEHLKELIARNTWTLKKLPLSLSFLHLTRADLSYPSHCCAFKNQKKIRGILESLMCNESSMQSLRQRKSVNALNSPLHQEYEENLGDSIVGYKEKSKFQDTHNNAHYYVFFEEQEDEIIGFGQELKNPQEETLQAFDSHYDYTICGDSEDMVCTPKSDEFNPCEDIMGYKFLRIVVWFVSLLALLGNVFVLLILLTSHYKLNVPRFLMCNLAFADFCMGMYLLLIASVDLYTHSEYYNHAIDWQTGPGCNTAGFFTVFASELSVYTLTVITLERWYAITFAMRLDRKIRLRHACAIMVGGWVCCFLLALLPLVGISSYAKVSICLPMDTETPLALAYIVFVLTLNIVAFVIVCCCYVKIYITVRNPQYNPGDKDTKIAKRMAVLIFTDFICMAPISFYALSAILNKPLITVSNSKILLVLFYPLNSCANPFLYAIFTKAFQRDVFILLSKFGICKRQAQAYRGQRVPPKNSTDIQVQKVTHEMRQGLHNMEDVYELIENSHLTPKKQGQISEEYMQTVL
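cAMP rise detected as CNG-channel membrane depolarization by fluorescent dye (emission 590 nm), 30 min after compound, following 60 min dye loading containing 100 uM RO 20-1724 at room temperature. Cells: TSHR/CNG HEK 293, with parental CNG HEK 293 as control.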
ERK AVP inh = inhibitors of vasopressin-stimulated ERK signaling pathway; Potency, µM (doses to about 57.5 µM), without a hit: at the highest dose activity, negative = inhibition, hits mostly inhibitors; HEK293-V1b, vasopressin-stimulated pERK AlphaScreen; AID 995; 0.99% of 72,000 active; further: on the % scale 0 is the no-effect control and ±100 the full control effect; nearly all actives have a fitted effect of over 55% in size
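qHTS, compounds titrated on V1b-expressing HEK293 cells. Preincubation 30 min at 37C, vasopressin 25 nM for 5 min, lysis 10 min, bead incubation 5 hr at room temperature.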
HEK293 cAMP cs = raises cAMP in parental HEK293 cells, TSHR agonist counter-screen | Potency, µM (highest dose often 57.1 µM), inactives show at the top dose activation, hits mostly activators | parental HEK293 CNG cAMP sensor, membrane potential fluorescence | AID 938 | 2.5% of 73,000 active; further: % of control where 0% means no effect; nearly all actives have a fitted effect of over 55% in size
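Parental HEK 293 cells stably expressing a cAMP-gated CNG channel were loaded with membrane potential dye containing 100 uM RO 20-1724 for 60 min. Compound added for 30 min; depolarization read as fluorescence intensity at 590 nm.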
CRE-bla Fsk = CRE-bla signaling modulation under forskolin stimulation. Potency, µM (highest dose often 38.2 µM), inactives show at the highest dose activity change, negative = inhibition, hits mostly activators. AID 662. 2.5% of 71,000 active. CHO CRE-bla reporter (cAMP response element driving beta-lactamase), forskolin EC10, beta-lactamase ratio; active means well fitted activation curve with a large enough effect in the signal ratio, with a control signal flat, not every such curve was filed as active; inconclusive means small, poorly fitted or top-dose-only effect, or effect the other way, or a change in a side signal; the % refers to the signal ratio; further: % of control where 0% means no effect
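Modulation of forskolin signalling: compounds in titration series added with EC10 NKH 477 to CHO cells carrying a CRE-driven beta-lactamase reporter, 3 h, 37C. CCF4 FRET ratio (460/530 nm, ex 405 nm) gives %activity and AC50.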
* = called active by the depositor; [ ] = dose if it differs, or a comment. The list is not random: actives were taken first. Their share in the collection is about 6%. Unless noted, the call rests on the fitted dose curve; in most records, active means well fitted curve in the direction sought with a large enough effect; inconclusive means small, poorly fitted or top-dose-only effect, or another doubt; inactive means no such curve, though single readings can be large; an effect the other way counts as inactive or inconclusive. Potency means the concentration at half of the fitted maximal effect.

For CSc1ncnc2nc[nH]c12 the results were TSHR agonist -0.7%, HEK293 cAMP cs 1.1% and CRE-bla Fsk 12.6µM*.
For CCOC(=O)CNC(=O)Nc1nnc(-c2ccc(OCC)cc2)o1 the results were TSHR agonist inconclusive, ERK AVP inh 10.2%, HEK293 cAMP cs inconclusive and CRE-bla Fsk -2.7%.
c1cc(N2CCCC2)ccc1C(c1nnnn1C1CCCCC1)N1CCOCC1 (centres undefined) was read as TSHR agonist 10.3%, ERK AVP inh -9.3%, HEK293 cAMP cs 27.1% and CRE-bla Fsk 0.9%.
Cn1c(=O)c2c(nc(CN3CCN(c4ccccc4)CC3)n2CCc2ccccc2)n(C)c1=O was read as TSHR agonist inconclusive, ERK AVP inh 6.2%, HEK293 cAMP cs inconclusive and CRE-bla Fsk 21.0%.
`COc1ccc(N2CSC3=C(C#N)C(c4cccc(OC)c4OC)CC(=O)N3C2)cc1` (centres undefined) gave TSHR agonist inconclusive, ERK AVP inh -21.5%, HEK293 cAMP cs inconclusive and CRE-bla Fsk 3.98µM*.
`COc1ccccc1N1CCN(C(c2cccs2)c2nnnn2C2CCCC2)CC1` (centres undefined) gave TSHR agonist inconclusive, ERK AVP inh -16.0%, HEK293 cAMP cs 12.6µM* and CRE-bla Fsk 0.7%.
N#Cc1c(-c2ccccc2)cc(C2CC2)nc1N was read as TSHR agonist inconclusive, ERK AVP inh 0.9%, HEK293 cAMP cs inconclusive and CRE-bla Fsk 2µM*.
`CCc1nc(N)c(C#N)c(-c2ccc(O)c(OC)c2)c1C` gave TSHR agonist inconclusive, ERK AVP inh inconclusive, HEK293 cAMP cs inconclusive and CRE-bla Fsk 10µM*.
Screening CC(C)(C)[C@@]1(O)CCN2C[C@@H]3c4ccccc4CCc4cccc(c43)[C@@H]2C1 returned TSHR agonist inconclusive, ERK AVP inh 13.5%, HEK293 cAMP cs 27.2% and CRE-bla Fsk inconclusive.
Screening c1ccc(-c2nc(N3CCOCC3)c3ccccc3n2)nc1 returned TSHR agonist 0.1%, ERK AVP inh inconclusive, HEK293 cAMP cs 4.5% and CRE-bla Fsk inconclusive.
COc1ccc(NC(=O)CSc2nc3ccccc3c(=O)n2CCNC(C)=O)c(OC)c1 was read as TSHR agonist 28.6%, ERK AVP inh 2.9%, HEK293 cAMP cs 8.4% and CRE-bla Fsk inconclusive.
O=C(c1ccccc1-c1nc(-c2ccc(F)cc2)no1)N1CCCC1 was read as TSHR agonist 23.3%, ERK AVP inh -5.9%, HEK293 cAMP cs 24.9% and CRE-bla Fsk 13.7%.
`Cc1ccc2nc3c(cc(C#N)c(=O)n3CC3CCCO3)c(=O)n2c1` (centres undefined) gave TSHR agonist -3.0%, ERK AVP inh -3.7%, HEK293 cAMP cs -5.3% and CRE-bla Fsk 1.26µM*.
`CCOC(=O)c1c(-c2cccs2)csc1NC(=O)CN1CC(C)OC(C)C1` (centres undefined) gave TSHR agonist 27.1%, ERK AVP inh 10.8%, HEK293 cAMP cs 22.5% and CRE-bla Fsk 2.51µM*.
Screening Cn1c(C(=O)NCc2ccccn2)cc2c(=O)n3ccccc3nc21 returned TSHR agonist inconclusive, ERK AVP inh 4.2%, HEK293 cAMP cs inconclusive and CRE-bla Fsk 2µM*.
Screening O=C(O)CSCCc1ccccc1 returned TSHR agonist 1.5%[11.4 µM], ERK AVP inh 11.5%[11.5 µM], HEK293 cAMP cs 12.1%[11.4 µM] and CRE-bla Fsk -9.8%[7.6 µM].
`CC(=O)NC(CC(C)C)C(=O)NC(Cc1ccccc1)C(N)=O` (centres undefined) gave TSHR agonist -1.8%, ERK AVP inh -17.4%, HEK293 cAMP cs -4.9% and CRE-bla Fsk 0.8%.
For Cc1cccc2cc(CN(Cc3ccco3)S(=O)(=O)c3ccc4c(c3)OCCO4)c(=O)[nH]c12 the results were TSHR agonist 9.1%, ERK AVP inh 10µM*, HEK293 cAMP cs 5.6% and CRE-bla Fsk -6.7%.
For CCc1nc(C)cn1S(=O)(=O)c1cc(C)c(OC)cc1C the results were TSHR agonist inconclusive, ERK AVP inh -24.0%, HEK293 cAMP cs inconclusive and CRE-bla Fsk inconclusive.

Source: PubChem BioAssay
